Assay results reported in PubChem BioAssay AID1159580 (chemical genetic matrix, 2015).
Hit rate of the full screen: of about 5,500 compounds, about 2,000 (36%) were called active. About 18% were inconclusive and are not listed. Rule as the data show it: active = normalized growth mostly below about 0.91 (no sharp cut-off); inconclusive = no clear call, values can overlap the other calls; inactive = mostly above about 0.92. This is one part of the list.

Assay: chemical genetic growth profiling, strain panel (AID 1159580);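 also: tested at 20 µM; growth read once vehicle control cultures reached saturation at 30 °C; 1 = growth at the plate median or of vehicle wells; lower values mean less growth of the strain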
Conditions: growth OD

Measured: normalized growth

O=C(O)/C=C/C(=O)Nc1ccc(-n2nc(C(F)(F)F)cc2C(F)(F)F)cc1
inactive: S. cerevisiae deletion strains, locus YAL013W, strain DEP1, stronger effect = lower value 0.987 | S. cerevisiae deletion strains, locus YBR229C, strain ROT2, stronger effect = lower value 1 | S. cerevisiae deletion strains, locus YCL061C, strain MRC1, stronger effect = lower value 1.01 | S. cerevisiae deletion strains, locus YDL101C, strain DUN1, stronger effect = lower value 0.97 | S. cerevisiae deletion strains, locus YDL134C, strain PPH21, stronger effect = lower value 1.02 | S. cerevisiae deletion strains, locus YDR150W, strain NUM1, stronger effect = lower value 0.992 | S. cerevisiae deletion strains, locus YEL061C, strain CIN8, stronger effect = lower value 1.03 | S. cerevisiae deletion strains, locus YGR078C, strain PAC10, stronger effect = lower value 1.01 | S. cerevisiae deletion strains, locus YHR030C, strain SLT2, stronger effect = lower value 1.11 | S. cerevisiae deletion strains, locus YHR087W, strain rtc3, stronger effect = lower value 0.995 | S. cerevisiae deletion strains, locus YJL187C, strain SWE1, stronger effect = lower value 1.01 | S. cerevisiae deletion strains, locus YJR043C, strain POL32, stronger effect = lower value 1 | S. cerevisiae deletion strains, locus YJR075W, strain HOC1, stronger effect = lower value 1.08 | S. cerevisiae deletion strains, locus YKL190W, strain CNB1, stronger effect = lower value 1.02 | S. cerevisiae deletion strains, locus YLR039C, strain RIC1, stronger effect = lower value 1.04 | S. cerevisiae deletion strains, locus YLR058C, strain SHM2 (second series), stronger effect = lower value 1.02 | S. cerevisiae deletion strains, locus YLR085C, strain ARP6, stronger effect = lower value 1.07 | S. cerevisiae deletion strains, locus YLR262C, strain YPT6, stronger effect = lower value 1.03 | S. cerevisiae deletion strains, locus YML094W, strain GIM5, stronger effect = lower value 1.02 | S. cerevisiae deletion strains, locus YMR219W, strain ESC1, stronger effect = lower value 1.01 | S. cerevisiae deletion strains, locus YMR263W, strain SAP30, stronger effect = lower value 1.02 | S. cerevisiae deletion strains, locus YMR307W, strain GAS1, stronger effect = lower value 1.14 | S. cerevisiae deletion strains, locus YNL128W, strain TEP1, stronger effect = lower value 1.02 | S. cerevisiae deletion strains, locus YNL153C, strain GIM3, stronger effect = lower value 0.989 | S. cerevisiae deletion strains, locus YNL298W, strain CLA4 (second series), stronger effect = lower value 1.05 | S. cerevisiae deletion strains, locus YNL322C, strain KRE1, stronger effect = lower value 1 | S. cerevisiae deletion strains, locus YNR030W, strain Alg12, stronger effect = lower value 1.02 | S. cerevisiae deletion strains, locus YOL006C, strain TOP1, stronger effect = lower value 1.09 | S. cerevisiae deletion strains, locus YPL055C, strain LGE1, stronger effect = lower value 1 | S. cerevisiae deletion strains, locus YPL241C, strain CIN2, stronger effect = lower value 1.01 | S. cerevisiae deletion strains, locus YPR135W, strain CTF4, stronger effect = lower value 1.06 | S. cerevisiae strains, strain wild type, stronger effect = lower value 1.02
